According to PubChem BioAssay (Tox21):
Inconclusive results are not listed. A call without a number means that no potency is given here. Values without a mark were called inactive. Calls of active or inactive are those of the source. Calls follow the shape of the dose curve; as a rule, active = well fitted inhibition curve with a large enough effect in the repeat runs; inconclusive = weak or mixed curves; inactive = no such curve, though single readings can be large or run the other way.

Molecular target: Cytochrome P450 2D6 (Homo sapiens) (UniProt P10635)
Sequence (P10635 whole entry, looked up): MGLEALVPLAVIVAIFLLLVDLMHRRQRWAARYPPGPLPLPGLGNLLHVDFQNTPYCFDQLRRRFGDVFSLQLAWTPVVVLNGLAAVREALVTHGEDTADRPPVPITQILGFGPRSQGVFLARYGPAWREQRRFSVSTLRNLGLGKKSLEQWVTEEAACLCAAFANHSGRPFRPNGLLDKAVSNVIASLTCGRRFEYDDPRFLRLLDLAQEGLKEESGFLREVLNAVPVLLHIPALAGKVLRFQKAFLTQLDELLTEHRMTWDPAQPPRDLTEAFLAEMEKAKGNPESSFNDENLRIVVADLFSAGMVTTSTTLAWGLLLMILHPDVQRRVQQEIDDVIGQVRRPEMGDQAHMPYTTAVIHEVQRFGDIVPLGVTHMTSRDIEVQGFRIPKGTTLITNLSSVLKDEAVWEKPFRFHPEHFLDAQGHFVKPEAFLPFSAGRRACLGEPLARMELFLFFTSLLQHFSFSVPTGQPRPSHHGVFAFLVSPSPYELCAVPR
Test: Cytochrome P450 Family 2 Subfamily D Member 6 (CYP2D6) small molecule antagonists: luciferase reporter qHTS assay (AID 1671196); also: nearly all actives have a fitted effect of over 50% in size
Settings: P450-Glo CYP2D6 enzyme assay, luciferin luminescence, 1 h; series mostly up to 115 µM
Outline: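 Chemicals tested for interference with CYP2D6 activity; proluciferin substrate, NADPH regeneration, 1 h at room temperature, luminescent detection.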
Potency is read from the fitted curve at half-maximal effect.

| SMILES | Potency | activity change, negative = inhibition |
| --- | --- | --- |
| O=c1[nH]c2cc(C(F)(F)F)c(N3CCOCC3)cc2n(CP(=O)(O)O)c1=O | inactive |  |
| CSSc1ccoc1C | inactive |  |
| Cc1cccc(C)c1NC(=O)c1cc(S(N)(=O)=O)c(Cl)cc1O | inactive |  |
| CC(CO)(CO)C(=O)O | inactive |  |
| CC(C)(O)CCc1ccccc1 | inactive |  |
| CSCC[C@H](NC(=O)[C@H](Cc1c[nH]c2ccccc12)NC(=O)CCNC(=O)OC(C)(C)C)C(=O)N[C@@H](CC(=O)O)C(=O)N[C@@H](Cc1ccccc1)C(N)=O | inactive |  |
| CC1CCC(C(C)CS)CC1S (stereo not drawn) | inactive |  |
| CC(C)(C)S | 7.34 µM (active) |  |
| CC(C)(C)NCC(O)COc1cccc2c1C[C@H](O)[C@H](O)C2 (stereo partly drawn) | inactive |  |
| CNS(=O)(=O)c1cc(C(=O)N2CCC(CCN3C4CCC3CC(n3c(C)nc5ccccc53)C4)(c3cccc(F)c3)CC2)c(Cl)cc1F (stereo not drawn) | 25.2 µM (active) |  |
| CCN(CC)c1ccc(C(=C2C=CC(=[N+](CC)CC)C=C2)c2ccc(S(=O)(=O)O)cc2S(=O)(=O)[O-])cc1 | 20 µM (active) |  |
| FC(F)(F)C(F)(F)C(F)(F)C(F)(F)CCI | inactive |  |
| Cc1ccc(S(=O)(=O)NC(=O)NC2CCCCC2)cc1 | inactive |  |
| CC(C)c1ccc(C#N)cc1 | inactive |  |
| O=C(c1ccccc1)c1ccc(O)cc1 | 40.4 µM (active) |  |
| CCN(CC)C(=O)N1CCN(C)CC1 | inactive |  |
| O=[N+]([O-])c1ccc2ncccc2c1 | 31.8 µM (active) |  |
| CCC(=O)OCc1ccc(OC)cc1 | inactive |  |
| ClC1=C(Cl)C1(Cl)Cl | inactive |  |

| SMILES | Potency | activity change, negative = inhibition |
| --- | --- | --- |
| O=C(O)c1cccc(Oc2ccccc2)c1 | inactive |  |
| COC(=O)Nc1nc2ccc(C(=O)C3CC3)cc2[nH]1 | inactive |  |
| CCOC(=O)c1ccc(NC(=O)CN2CCCCC2)cc1 | 17.4 µM (active) |  |
| Cc1ccc(NC(=O)N(C)C)cc1NC(=O)N(C)C | inactive |  |
| [Cl][Nd]([Cl])[Cl] | inactive |  |
| CCN(CC)CCOC(=O)C(c1ccccc1)c1ccccc1 | 2.75 µM (active) |  |
| C[C@@H]1[C@H](O)[C@@H](C)/C=C/C=C\C=C\C=C\C=C\C=C\C=C\[C@H](O[C@@H]2O[C@H](C)[C@@H](O)[C@H](N)[C@@H]2O)C[C@@H]2O[C@](O)(C[C@@H](O)C[C@@H](O)[C@H](O)CC[C@@H](O)C[C@@H](O)CC(=O)O[C@H]1C)C[C@H](O)[C@H]2C(=O)O (stereo in doubt) | inactive |  |
| CCCCCCC(O)CCOC(C)=O (stereo not drawn) | inactive |  |
| Cc1ccc(N(CCO)CCO)cc1 | inactive |  |
| CCCCCCCC(=O)OCCCCCC | inactive |  |
| CC[C@H]1OC(=O)[C@H](C)[C@@H](O[C@H]2C[C@@](C)(OC)[C@@H](O)[C@H](C)O2)[C@H](C)[C@@H](O[C@@H]2O[C@H](C)C[C@H](N(C)C)[C@H]2O)[C@](C)(O)C[C@@H](C)C(=O)[C@H](C)[C@@H](O)[C@]1(C)O | inactive |  |
| CCCCCCCCCCCCCOC(=O)CCSCCC(=O)OCCCCCCCCCCCCC |  | -6.54% [at 23.6 µM] |
| O[C@@H](CNC[C@H](O)[C@H]1CCc2cc(F)ccc2O1)[C@@H]1CCc2cc(F)ccc2O1 | 0.275 µM (active) |  |
| CC(=O)C(=O)CC(C)C | inactive |  |
| CC(=O)OCC(=O)[C@@]1(OC(C)=O)[C@@H](C)C[C@H]2[C@@H]3C[C@H](F)C4=CC(=O)C=C[C@]4(C)[C@@]3(F)[C@@H](O)C[C@@]21C | inactive |  |
| CC(CCc1ccc(O)cc1)NCCc1ccc(O)c(O)c1 (stereo not drawn) | 15.5 µM (active) |  |
| CC(=O)NCCO | inactive |  |
| SCCc1cnccn1 | inactive |  |
| CCCCCCCCCCCCCOS(=O)(=O)O | inactive |  |
